Assay outcomes deposited in PubChem BioAssay by National Center for Advancing Translational Sciences (NCATS).
The list is not random: actives were taken first. Their share in the collection is about 1.6%.
12-LOX inh – inhibitors of human 12S-lipoxygenase ALOX12; P18054; 580,000 compounds, 1.1% hits; Potency, µM (highest dose often 108 µM), for inactives: at the highest dose activity change, negative = inhibition, usual class: inhibitors; AID 1671190; purified 12hLO, xylenol orange hydroperoxide absorbance; also: % is scaled to controls: 0 for no effect and ±100 for the full control effect
Target sequence (P18054 whole entry, looked up): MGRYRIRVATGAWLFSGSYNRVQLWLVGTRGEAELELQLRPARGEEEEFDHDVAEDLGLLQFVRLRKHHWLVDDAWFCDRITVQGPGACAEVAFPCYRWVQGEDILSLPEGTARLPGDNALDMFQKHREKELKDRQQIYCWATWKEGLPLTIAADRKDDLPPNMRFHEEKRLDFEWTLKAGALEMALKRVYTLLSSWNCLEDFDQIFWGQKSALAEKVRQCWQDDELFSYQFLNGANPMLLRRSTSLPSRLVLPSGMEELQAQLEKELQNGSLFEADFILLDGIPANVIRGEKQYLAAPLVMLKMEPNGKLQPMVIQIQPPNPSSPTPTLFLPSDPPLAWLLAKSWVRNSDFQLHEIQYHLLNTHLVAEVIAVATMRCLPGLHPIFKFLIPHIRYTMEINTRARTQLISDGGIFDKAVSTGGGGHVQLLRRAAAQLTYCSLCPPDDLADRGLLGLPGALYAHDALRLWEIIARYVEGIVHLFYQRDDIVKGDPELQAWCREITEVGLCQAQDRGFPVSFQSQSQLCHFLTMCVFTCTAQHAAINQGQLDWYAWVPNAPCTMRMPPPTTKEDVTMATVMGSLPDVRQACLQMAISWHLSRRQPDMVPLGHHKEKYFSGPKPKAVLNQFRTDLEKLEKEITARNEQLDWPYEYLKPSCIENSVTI
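Purified human 12hLO (150 nM final) in 25 mM Hepes, 0.01% Triton X-100, pH 7.0 was preincubated 15 min at room temperature with compound. Then 40 uM arachidonic acid was added, 30 min. Hydroperoxide was read by Fe-XO absorbance ratio 573/405 nm.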
gsp agonist – activates gsp, the McCune-Albright syndrome mutation; gsp mutant cells, cAMP HTRF, 30 min; Potency, µM (doses to about 76.9 µM), without a hit: at the top dose activation (cAMP increase), most hits filed as activators; 340,000 compounds, 0.13% hits; AID 624287; active = well fitted activation curve with a large enough effect; inconclusive = small, poorly fitted or top-dose-only effect, or another doubt; inactive = no such curve, though single readings can be large or run the other way; cell line not stated here;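 also: phosphodiesterase inhibitor Ro 20-1724 added with compounds to block cAMP breakdown; nearly all actives have a fitted effect of over 60% in size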
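Cells in DMEM/10% FBS with G418 were pretreated with compounds in DMSO plus […] (300 uM stock) for 30 min at 37C. cAMP was measured by HTRF (cAMP-d2 plus anti-cAMP antibody-K) after 30 min at room temperature.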
FUS suppressor – suppressors of FUS proteinopathy in yeast | S. cerevisiae FUS-expressing, growth rescue, OD600, 24 h | Potency, µM (top dose mostly 76.6 µM), hits mostly activators | 390,000 compounds, 0.24% hits | AID 1347120;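 also: plate controls were DMSO vehicle for no effect and reference control for full effect; nearly all actives have a fitted effect of over 55% in size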
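Restored growth of FUS-toxic S. cerevisiae, read as 600 nm absorbance after 24 h at 30C in galactose medium (starting OD 0.005). Controls CP55940 and DMSO.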
gsp antag – antagonists of gsp mutant (McCune-Albright syndrome) | 340,000 compounds, 0.4% hits | gsp-mutant cells, cAMP HTRF, 30 min | AID 624288 | Potency, µM (series often up to 76.9 µM), inactives show at the top dose activity change, negative = inhibition, actives largely listed as inhibitors; calls by dose curve; cell line not stated here;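 also: intracellular cAMP measured with PDE inhibitor Ro 20-1724 present during compound exposure; % is scaled to controls: 0 for no effect and ±100 for the full control effect; nearly all actives have a fitted effect of over 65% in size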
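Cells, 2000/well, grown 16–24 h in DMEM 10% FBS with 0.5 mg/ml G418, then compounds plus […] (300 uM addition stock), 30 min at 37C. cAMP read by HTRF (cAMP-d2 and anti-cAMP antibody-K in lysis buffer) after 30 min RT.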
Mito fusion act – inhibitors of mitochondrial division or activators of mitochondrial fusion | S. cerevisiae fusion-defective mutant growth rescue, CellTiterGlo 48 h | Potency, µM (top dose mostly 46.1 µM), without a hit: top-dose growth rescue (activation), actives largely listed as activators | 320,000 compounds, 0.23% hits; also: % of control where 0% means no effect; nearly all actives have a fitted effect of over 45% in size
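Temperature-sensitive fusion-defective S. cerevisiae (e.g. fzo1-1, mgm1-5) were grown with compound in YPEG medium (3% ethanol, 3% glycerol) for 48 hours at 37C. Growth rescue was measured as viability by CellTiterGlo luminescence after 10 minutes at ambient.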
Starred values were filed as active, the others as inactive; ! = not active in a repeat; [ ] = remark or other dose. Unless noted, calls follow the shape of the dose curve; as a rule, active = well fitted curve in the direction sought with a large enough effect; inconclusive = small, poorly fitted or top-dose-only effect, or another doubt; inactive = no such curve, though single readings can be large; an effect the other way counts as inactive or inconclusive. Potency is read from the fitted curve at half-maximal effect.

`O=C1c2ccccc2C(=O)N1SC1CCCCC1` gave 12-LOX inh 16µM*, gsp agonist -56%, FUS suppressor inactive, gsp antag 19% and Mito fusion act -3%.
Screening COc1ccc(CCNCc2ccccc2)cc1 returned 12-LOX inh inconclusive, gsp agonist 7%, FUS suppressor inactive, gsp antag 4% and Mito fusion act -13%.
Screening C#C[C@]1(O)CC[C@H]2[C@@H]3CCC4=Cc5nc6nc7ccccc7n6cc5C[C@]4(C)[C@H]3CC[C@@]21C returned 12-LOX inh -16%, FUS suppressor inconclusive, gsp antag 32µM* and Mito fusion act inconclusive.
For CCCCCCCCn1sccc1=O the results were 12-LOX inh 45µM*, FUS suppressor inactive, gsp antag -19% and Mito fusion act -33%.
Screening Cc1noc(C)c1-c1cnc2[nH]cc(CC(=O)N3CCN(C)CC3)c2c1 returned 12-LOX inh 4%[176 µM].
Screening COc1ccc(CNCCc2c(C)[nH]c3ccc(OC)cc23)c(F)c1 returned 12-LOX inh 1.6µM*.
For O=C(Nc1ccccc1)N1C[C@@H]2C[C@H](C1)c1c(-c3cccs3)ccc(=O)n1C2 the results were 12-LOX inh 33%[176 µM].
Cc1ccccc1-n1c(O)c(/C=N/Nc2nc3c(c(=O)n(C)c(=O)n3C)n2C)c(=O)[nH]c1=S was read as 12-LOX inh inconclusive, gsp agonist 30%, gsp antag -14% and Mito fusion act -2%.
CCC[N+]12CCC(CC1)C(C(O)(c1ccccc1)c1ccccc1)C2 (stereo not drawn) was read as 12-LOX inh inconclusive, gsp agonist -17%, FUS suppressor inactive, gsp antag 20% and Mito fusion act -6%.
`C=CCn1nc(C(=O)N2CCOCC2)cc1-c1sc(NC(=O)c2ccccc2)nc1C` gave 12-LOX inh -6%, gsp agonist 22µM* and FUS suppressor inactive.
Screening C[N+]1(C)C2CCC1CC(OC(=O)c1ccco1)C2 (stereo not drawn) returned 12-LOX inh 0%, gsp agonist 11%, FUS suppressor inactive, gsp antag 9% and Mito fusion act 4%.
C[N+]1(C)[C@@H]2CC[C@H]1CC(OC(=O)[C@@H](CO)c1ccccc1)C2 (stereo partly drawn) was read as 12-LOX inh 18µM*, gsp agonist -81%, FUS suppressor inactive, gsp antag -7% and Mito fusion act -20%.
For COc1ccc(OC)c(N2C(=O)NC(=O)/C(=C/c3ccc([N+](=O)[O-])s3)C2=O)c1 the results were 12-LOX inh 40µM*, gsp agonist 2%[15.4 µM], FUS suppressor inactive, gsp antag inconclusive and Mito fusion act -5%.
O=C(NC1CCCCC1)N1C[C@@H]2C[C@H](C1)c1c(-c3cncnc3)ccc(=O)n1C2 was read as 12-LOX inh 16%[176 µM].
O=C(NCc1ccc(F)cc1)[C@H]1CN2CCC1C[C@@H]2Cn1cc(CSc2ccccc2)nn1 (stereo partly drawn) was read as 12-LOX inh -5%.
CN(N=O)c1cc(O)ccc1O was read as 12-LOX inh inconclusive and Mito fusion act 23µM*.
`COc1ccc(CCn2c(O)c(C=NCc3cccnc3)c(=O)[nH]c2=O)cc1OC` gave 12-LOX inh 0%[57.4 µM], gsp agonist 1%, FUS suppressor inactive, gsp antag -9% and Mito fusion act -3%.
Screening COc1cc2c(cc1OCc1ccccc1)N(C(=O)c1ccncc1)CC21CCN(C)CC1 returned 12-LOX inh 1%.
CCN(CC)CCOC(=O)C(O)(c1ccccc1)c1ccccc1 was read as 12-LOX inh -18%, FUS suppressor inactive, gsp antag -2% and Mito fusion act 2%.
Screening C[N+](C)(C)CC1CCC1 returned 12-LOX inh 28µM*.
`Cn1cccc1/C=C1\C(=O)NC(=O)N(Cc2ccco2)C1=O` gave 12-LOX inh inconclusive, gsp agonist 27%, FUS suppressor inactive, gsp antag -20% and Mito fusion act 0%.
